Drawing on PubChem BioAssay AID2275 (Broad Institute, 2010), this text covers viability loss activity score for 85 compounds.

The whole screen tested about 30,000 compounds, of which about 190 (0.63%) were called active. This excerpt belongs to a sample that is enriched for actives. Values without a mark were called inactive. Cut-off read from the data, not from the text of the source: active = viability loss activity score above about 50%; inconclusive = no clear call, values can overlap the other calls; inactive = below about 35%.

This assay in a line: cytotoxicity in HRASV12-transformed BJ fibroblasts – cell-based, luminescence, CellTiterGlo ATP, primary screen (AID 2275).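 Note: higher score means fewer live cells and less ATP luminescence.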 The following applies: BJeLR fibroblasts viability, 48 h, active compounds read high, HRASV12, hTERT and SV40 LT/ST transformed, concentration not given here.
`CC(C)(C)c1nc(=S)[nH][nH]1`: the viability loss activity score was -5.55%.

As for `COc1ccc(NC(=S)N2CCCC(c3ccccc3)=N2)cc1`, the viability loss activity score was -2.21%. Take `CCCCn1c(-c2ccc(Br)cc2)nc2ccccc21`: the viability loss activity score was -1.15%. Take `CC1(C)Cc2c(cnn2-c2ccc(F)cc2)-c2nc3ccccc3nc21`: the viability loss activity score was -0.68%.

On to `OC(CN1CCN(C2c3ccccc3-c3ccccc32)CC1)c1ccccc1` (stereo not given), for which the viability loss activity score was 0.265%. As for `CCOc1ccc(NC(=O)Cn2c3c(c(-c4ccccc4)cc2=O)CCCC3)cc1`, the figure is 3.03%.

Consider `Cc1cc(Sc2nnc(C)s2)c2ccccc2n1`, for which the viability loss activity score is 34.4%. The figure for `COc1cc(S(=O)(=O)N2CCCCCCC2)ccc1-n1cnnn1` is -2.51%; for `O=C(CCc1nc2sc3c(c2c(=O)[nH]1)CCCC3)NC1CCCC1` it is 1.97%. As to `CC1CCCCN1C(=O)CSc1nc(-c2ccccc2)cc(C(F)(F)F)n1` (stereo not given), the viability loss activity score was -1.5%. As for `CC[C@H]1CN2CCc3cc(OC)c(OC)cc3[C@@H]2C[C@@H]1C[C@H]1NCCc2cc(OC)c(OC)cc21`, the figure is 96.1% (active). `CCOC(=O)N1CCN(C(=O)CSc2ncnc3c2nnn3Cc2ccc(F)cc2)CC1`: the viability loss activity score is -1.44%. `Cc1ccc(CCNC(=O)C2(NS(=O)(=O)c3cccc4cccnc34)CCCCC2)cc1`: the viability loss activity score is 2.11%. For `CC(C)c1ccc(NC(=O)c2ccc(NS(=O)(=O)c3cccs3)cc2)cc1`, the viability loss activity score was 11.3%.

Regarding `COC(=O)C1=C(N)Oc2cc(C)oc(=O)c2C1c1cccnc1` (stereo not given), the viability loss activity score is -1.16%. As for `O=C(CSc1ccccn1)NCc1ccccc1`, the figure is -3.11%; as for `Nn1c(C(=O)N2CCCC2)nc2ccccc2c1=O`, -0.611%; as for `CC(=O)NC(c1ccccc1)c1ccc2cccnc2c1O` (stereo not given), 76.4% (active). As for `Cc1ccc(CC2C(=O)N(c3cccc(C(F)(F)F)c3)C(=O)C2C)cc1` (stereo not given), the figure is 1.06%; as for `O=C(Oc1ccc(Br)cc1)c1ccco1`, -1.65%; as for `O=C1CSC(c2ccc(Cl)cc2)N1Nc1nc(Nc2ccccc2)nc(N2CCCCC2)n1` (stereo not given), -7.31%.

In the case of `O=c1n(Cc2ccccc2)c2ccccc2n1Cc1ccccc1`, the viability loss activity score is 6.4%. Take `C=CCNC(=O)/C=C/c1ccc(C(C)C)cc1`: the viability loss activity score was -1.64%. The figure for `CS(=O)(=O)c1sc(C(=O)Nc2ccccc2Cl)c2c1C=CCC2` is -1.24%; for `CC(C)NC(=O)Cn1c2ccccc2c2cn[nH]c(=O)c21` it is -1.32%; for `CSc1c(CC(=O)Nc2ccc(C)cc2)[nH]c2ccccc12` it is 1.08%.

On to `CCOc1cc(-c2cc(C)c3c(ccc4ccccc43)n2)ccc1O`, for which the viability loss activity score was -1.76%.

As for `COC(=O)c1ccccc1Oc1c(F)c(F)nc(N2CCOCC2)c1F`, the viability loss activity score is 2.06%.

As to `COC(=O)C1=C(C)NC2=C(C(=O)c3ccccc32)C1c1ccc(OC)cc1` (stereo not given), the viability loss activity score was -2.35%. Turning to `Cc1ccccc1NC(=O)Nc1ccccc1N1CCCCC1`, the viability loss activity score is 1.43%. Regarding `Cc1oc2cc(Br)c(OC(=O)c3ccco3)cc2c1C(=O)OC(C)C`, the viability loss activity score was -1.39%.

`COc1cc2c(c(OC)c1)C(c1ccccc1OC)CC(=O)N2` (stereo not given): the viability loss activity score was 0.526%. In the case of `O=C(CSc1ccc(Cl)cc1)N1CCc2ccccc21`, the viability loss activity score was 8.93%. The figure for `CCc1ccc(NC(=O)c2sc3[nH]c(=O)c(C(=O)O)cc3c2N)cc1` is -3.87%; for `CCOC(=O)C1CCN(C(=O)CN2C(=O)c3ccccc3C2=O)CC1` it is -3.08%.

For the compound `S=C(Nc1cccc(Cl)c1)N1CCCN(Cc2ccccc2Cl)C1`, the viability loss activity score is -1.27%. As for `Cc1cc(C)n(-c2ccc(-n3cccc3/C=C(/C#N)S(=O)(=O)c3ccccc3)cc2)n1`, the figure is 1.25%; as for `Cc1ccccc1OC1C(=O)N(CCc2ccc(F)cc2)C1c1ccc2c(c1)OCO2` (stereo not given), 0.258%; as for `C=CCSc1nnc2n1CCCN2C(=O)Nc1cccc(Cl)c1`, -3.59%.

For the compound `CC1C=CCC2C(=O)N(c3cccc(Cl)c3)C(=O)C12` (stereo not given), the viability loss activity score was 0.408%.

For `Cc1ccc(S(=O)(=O)N2CCCC2)cc1-c1nnc2c3ccccc3c(C)nn12`, the viability loss activity score is 2.21%. The figure for `CCOC(=O)c1cc2c(C)n(-c3ccccc3)c(C)c2cc(C(=O)OCC)c1=O` is -1.14%; for `COc1ccc(C(=O)NCc2cc3cc(Cl)ccc3[nH]2)cc1COc1ccccc1Cl` it is 13.4%; for `CCc1ccc(/C=C2\Cc3ccccc3C2=O)cc1` it is 4.71%. As for `COc1ccc(/C=C2\SC(=O)N(c3ccc(C)cc3)C2=O)cc1`, the figure is -2.92%; as for `Cc1ccc2nc(-c3ccc(NC(=O)C4CCC4)cc3)sc2c1`, -1.59%; as for `Cc1ccc(S(=O)(=O)N(CC(=O)Nc2ccc3c(c2)OCCO3)C2CCCCC2)cc1`, -4.45%.

Take `CC(=O)Nc1ccc(Nc2c3c4c(cccc4[nH]c2=O)C(=O)c2ccccc2-3)cc1`: the viability loss activity score is 59.2% (active). Regarding `CC(=O)Oc1ccc(N(C(C)=O)S(=O)(=O)c2ccc(Cl)cc2)cc1`, the viability loss activity score is -1.22%. The figure for `COc1ccc(NS(=O)(=O)c2ccc3c(c2)OCC(=O)N3)cc1` is 3.85%; for `COc1ccc(-c2nn(-c3ccc(C)c(Cl)c3)c3c2cnc2ccc(F)cc23)cc1OC` it is -4.15%.

In the case of `Cc1ccc(NC2CCCCC2NS(=O)(=O)c2ccccc2)cc1` (stereo not given), the viability loss activity score is 8.06%.

`C[C@H]1O[C@@H](O[C@H]2[C@@H](O)C[C@H](O[C@H]3[C@@H](O)C[C@H](O[C@H]4CC[C@]5(C)C6C[C@@H](O)[C@]7(C)[C@@H](C8=CC(=O)OC8)CC[C@]7(O)C6CC[C@@H]5C4)O[C@@H]3C)O[C@@H]2C)C[C@H](O)[C@@H]1O` (stereo not given in full): the viability loss activity score is 129% (active).

Turning to `CCN(C(=O)c1coc(=O)c2ccccc12)c1cccc(C(F)(F)F)c1`, the viability loss activity score is 0.65%. For the compound `COCc1cc(C)nc2sc(C(N)=O)c(N)c12`, the viability loss activity score was 6.31%. Take `O=C(NCCc1ccccc1)c1ccc(NC2=NC3CS(=O)(=O)CC3S2)cc1` (stereo not given): the viability loss activity score is 2.13%. As to `Cc1noc(C)c1NC(=O)Nc1ccc2c(c1)C(=O)N([C@H](C)CO)C[C@H](C)[C@H](CN(C)Cc1ccc(-c3ccccc3)cc1)O2`, the viability loss activity score is -1.86%.

As to `CCN(C(=O)CSc1nc2ccccc2c2nc3ccccc3n12)c1cccc(C)c1`, the viability loss activity score was 0.323%. `COc1ccc(-n2nc(C(=O)NC3CCCC(C)C3C)c3c4ccccc4n(C)c3c2=O)cc1` (stereo not given): the viability loss activity score was 0.653%. `N#Cc1c(-c2ccccc2)c(-c2ccccc2)nn(CC(=O)NN)c1=O`: the viability loss activity score is 26.9%. The figure for `Cc1cc(C(C)(C)C)cc(S(=O)(=O)Nc2ccc(C(=O)N3CCC(C)CC3)cc2)c1C` is -6.82%; for `COc1cc(OC)cc(C2C(C#N)=C(N)OC(N)=C2C#N)c1` it is 1.86%.

`C[C@@H]1CN([C@H](C)CO)C(=O)c2cc(NS(C)(=O)=O)ccc2O[C@H]1CN(C)C(=O)Nc1cccc2ccccc12`: the viability loss activity score is -0.115%. Take `CC(C)(C)C1=CC(=Nc2ccccc2N)C=C(C(C)(C)C)C1O` (stereo not given): the viability loss activity score was -0.524%. For the compound `CCOC(=O)c1cccc(NC(=O)CCOc2ccccc2)c1`, the viability loss activity score is 2.1%. For the compound `CC(C)(C)c1cc(C(=O)Oc2ccc(Cl)cc2)n(Cc2ccccc2)n1`, the viability loss activity score is 4.03%. As for `CN(Cc1ccccc1)C(=O)c1cc(-c2ccc(Cl)cc2)on1`, the viability loss activity score was 3.08%.

For `COc1ccc(Cn2c(=O)oc3ccccc32)cc1`, the viability loss activity score is -1.69%.

As to `CCn1cc(C(=O)NC2CCCC(C)C2C)c2cc(OC)c(OC)cc2c1=O` (stereo not given), the viability loss activity score was 2.08%. As to `O=C(NC1CCCCC1)C1CCC(CNS(=O)(=O)c2ccccc2)CC1` (stereo not given), the viability loss activity score was 6.1%.

On to `CC(C)NC(=O)Nc1ccc2c(c1)C(=O)N([C@@H](C)CO)C[C@H](C)[C@H](CN(C)S(=O)(=O)c1cccs1)O2`, for which the viability loss activity score was -2.18%. As for `CC(C)(C)NC(=S)N1CCn2cccc2C1c1ccccc1F` (stereo not given), the figure is -3.87%; as for `CCC(Sc1nc2ccsc2c(=O)n1Cc1ccccn1)C(=O)Nc1cccc(OC)c1` (stereo not given), -2.12%.

As to `C=C1SC(Nc2ccc(C)cc2)=NC1(C)C`, the viability loss activity score was 0.0102%. Regarding `Cc1ccc(S(=O)(=O)Nc2ccc3c(c2)C(=O)N([C@H](C)CO)C[C@H](C)[C@H](CN(C)S(C)(=O)=O)O3)cc1`, the viability loss activity score was 0.992%.

Regarding `Cc1ccc(S(=O)(=O)N(C)C[C@@H]2Oc3ccc(NS(=O)(=O)c4cccs4)cc3C(=O)N([C@@H](C)CO)C[C@H]2C)cc1`, the viability loss activity score was -3.75%. In the case of `CSc1cccc(NC(=O)CSc2nncn3c2cc2sccc23)c1`, the viability loss activity score is -1.6%. With `CC(C)N(Cc1nc(-c2ccccc2)no1)C(=O)CCc1ccccc1`, the viability loss activity score was -7.42%. `C=CCC(c1cc(Cl)ccc1N)S(=O)(=O)c1ccc(C)cc1` (stereo not given): the viability loss activity score was 0.759%. As for `Nc1cc(=O)[nH]c2nnc(SCc3ccc(Br)cc3)n12`, the figure is -1.86%; as for `C[C@@H]1CN([C@H](C)CO)C(=O)c2cccc(NS(=O)(=O)c3ccc(F)cc3)c2O[C@@H]1CN(C)C(=O)Nc1ccc(F)cc1`, 3.97%.

Take `CN(C)c1ccc(C2CC(c3ccc(Br)cc3)=NN2S(C)(=O)=O)cc1` (stereo not given): the viability loss activity score is 6.95%. Consider `COc1ccc(C(=O)OC2=C(c3ccccc3)C(=O)c3ccccc3C2=O)cc1`, for which the viability loss activity score is -6.2%. As to `COc1ccc(S(=O)(=O)NCCN2CCOCC2)cc1-c1nnc2c3ccccc3c(C)nn12`, the viability loss activity score is 13.3%.

As to `Cc1ccc(S(=O)(=O)N(CC(=O)NC2CC2)C2CCCCC2)cc1`, the viability loss activity score is 5.79%.
